Compound activity: PubChem BioAssay, National Center for Advancing Translational Sciences (NCATS)
ClpP mod – qHTS Assay for Activators of ClpP | 340,000 tested, 1.9% active | Potency, µM (highest dose often 57.5 µM), inactives show at the highest dose activity change, negative = active | purified B. subtilis ClpP, FRET peptide cleavage, 20 min | AID 651965, 2013 | ATP-dependent Clp protease proteolytic subunit (Bacillus subtilis (strain 168)), P80244; active means well fitted falling curve with a large enough effect; inconclusive means small, poorly fitted or top-dose-only effect; inactive means no such curve, though single readings can be large or run the other way; further: potency means the concentration at half of the fitted maximal effect; the source files actives as falling curves though it sought activators and does not explain the sign; nearly all actives have a fitted effect of over 65% in size
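FRET quenching reversal measured ClpP activation: 10 microg/mL B. subtilis ClpP at pH 8 with the FRET-FV decapeptide, read at 430 nm after 320 nm excitation. The 20-min minus 0-min signal was scaled between DMSO/no-enzyme wells and ADEP (5.8 microM final).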
MBNL1 CUG block – inhibitors of human MBNL1 binding to CUG repeat RNA; Q9NR56; TR-FRET MBNL1-His/biotin-(CUG)12 binding, 665/545 ratio; Potency, µM (highest dose often 57.5 µM), for inactives: at the top dose activity change, negative = inhibition, hits mostly inhibitors; 280,000 tested, 0.036% active; AID 2675; active means well fitted inhibition curve with a large enough effect in the signal ratio, with a control signal flat, not every such curve was filed as active; inconclusive means small, poorly fitted or top-dose-only effect, or effect the other way, or a change in a side signal; inactive means no such curve, though single readings can be large or run the other way; the % refers to the signal ratio; further: potency means the concentration at half of the fitted maximal effect; on the % scale 0 is the no-effect control and ±100 the full control effect
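Compound titration spanned 92 nM–58 uM against the MBNL1-His/biotin-(CUG)12 complex. After 60 min at room temperature with 5 nM streptavidin-XL665 and 0.055 ng/ul terbium anti-His, ratiometric 665/545 nm emission (Ex 340 nm) normalized to controls.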
Rango release inh – inhibitors of RanGTP-induced Rango-importin beta complex dissociation | Biochemical FRET Rango-importin beta, RanGTP-induced dissociation | O95149+P62826 | AID 540253 | Potency, µM (doses to about 46.1 µM), inactives show at the highest dose activity change, negative = inhibition | 340,000 tested, 0.071% active; calls by dose curve; further: potency means the concentration at half of the fitted maximal effect; % of control where 0% means no effect; nearly all actives have a fitted effect of over 45% in size
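Recombinant Rango FRET biosensor (EYFP–snurportin 1 IBB–cerulean CFP10) at 0.1 uM premixed with 0.25 uM importin beta in PBS, 1 mM DTT, 0.02% Tween-20, 0.1% BSA. Compound added 5 min; RanGTP-RCC1 (0.6 uM Ran, 2 mM GTP, 0.2 uM RCC1) then triggers release, read at 45 min.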
Rango complex inh – prevents formation of the Rango-importin beta complex. Q14974. Rango CFP/YFP FRET sensor + importin beta, 45 min. Potency, µM (titrated, usually from 92.2 µM), without a hit: at the highest dose inhibition of complex formation. 340,000 tested, 0.031% active; calls by dose curve;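 further: potency means the concentration at half of the fitted maximal effect; 0% = DMSO wells and 100% = buffer wells lacking importin beta; nearly all actives have a fitted effect of over 15% in size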
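Inhibition scored from the CFP 486 nm/YFP 530 nm FRET ratio 45 min after adding 0.125 microM importin beta to 50 nM Rango biosensor preincubated 5 min with compound (room temperature, PBS with DTT, Tween-20, BSA). No-importin wells as positive control.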
CBFb-RUNX1 inh – blocks binding between human CBF-beta and RUNX1 | AlphaScreen CBFb-His/RUNX1-biotin binding, biochemical | Potency, µM (series often up to 59.8 µM), inactives show top-dose activity, negative = inhibition, usual class: inhibitors | 230,000 tested, under 10 active; further: % of control where 0% means no effect
Target sequence (Q01196 whole entry, looked up): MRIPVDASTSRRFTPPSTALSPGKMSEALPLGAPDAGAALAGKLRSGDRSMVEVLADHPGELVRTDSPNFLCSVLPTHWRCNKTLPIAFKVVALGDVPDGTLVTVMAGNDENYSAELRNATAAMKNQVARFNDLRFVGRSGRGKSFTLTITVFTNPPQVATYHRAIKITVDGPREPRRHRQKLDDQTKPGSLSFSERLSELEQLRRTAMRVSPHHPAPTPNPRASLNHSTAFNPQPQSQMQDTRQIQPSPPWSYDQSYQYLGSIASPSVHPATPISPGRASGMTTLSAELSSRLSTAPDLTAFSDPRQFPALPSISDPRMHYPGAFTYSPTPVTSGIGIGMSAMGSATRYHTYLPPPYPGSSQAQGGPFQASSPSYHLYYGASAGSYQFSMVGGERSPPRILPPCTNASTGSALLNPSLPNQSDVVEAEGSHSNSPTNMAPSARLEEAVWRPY
Target sequence (Q13951 whole entry, looked up): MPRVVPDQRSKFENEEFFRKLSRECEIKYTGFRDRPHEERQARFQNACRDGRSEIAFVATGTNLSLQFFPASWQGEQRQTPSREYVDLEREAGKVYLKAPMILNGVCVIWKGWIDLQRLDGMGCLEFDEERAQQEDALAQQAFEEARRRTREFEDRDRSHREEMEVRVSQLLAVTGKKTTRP
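CBFb-His/RUNX1-biotin, 30 nM each, preincubated 20 min RT; compound 15 min RT; Ni + streptavidin beads 50 ng each, 90 min RT; AlphaScreen read.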
ClpP inh valid – validation of B. subtilis ClpP protease hits (inhibitors). shares compounds with ClpP mod. purified B. subtilis ClpP, FRET-FV substrate cleavage, 20 min. Potency, µM (titrated, usually from 57.5 µM), without a hit: top-dose activity change, negative = inhibition, actives largely listed as inhibitors. AID 743245. 470 tested, 40% active; further: potency means the concentration at half of the fitted maximal effect; on the % scale 0 is the no-effect control and ±100 the full control effect; nearly all actives have a fitted effect of over 70% in size
* = called active by the depositor; ? = inconclusive; nt = not tested or not shown; [ ] = remark or other dose. Shown is part of a subset that was picked to be rich in hits. Unless noted, the call rests on the fitted dose curve; in most records, active means well fitted curve in the direction sought with a large enough effect; inconclusive means small, poorly fitted or top-dose-only effect, or another doubt; inactive means no such curve, though single readings can be large; an effect the other way counts as inactive or inconclusive.

SMILES	ClpP mod	MBNL1 CUG block	Rango release inh	Rango complex inh	CBFb-RUNX1 inh	ClpP inh valid
O=C(Nc1nc2n(n1)C(c1ccccc1)C=C(c1ccccc1)N2)c1ccccc1 (stereo unspecified)	4%	nt	nt	nt	nt	nt
c1ccc2c(c1)NC1(CCCCC1)n1c-2nc2ccccc21	2.5µM*	-3%	20%	-5%	0%	14µM*
CCN(CC)c1ccc(NC(=O)c2cc(CN3CCCC3)on2)c(C)c1	0%	nt	nt	nt	nt	nt
Cc1cc2c(n1-c1ccc(C(=O)NCc3ccccc3Cl)cc1)CCCC2	-7%	nt	nt	nt	nt	nt
Cc1cccc(-c2nnc(NC(=O)c3cccs3)s2)c1	3%	33%	?	4%	1%[2.36 µM]	nt
O=C(Nc1sc2c(c1C(=O)NC1CCCCC1)CCC2)c1ccco1	110%	3%	-16%	-9%	7%	?
O=c1c2ccccc2nc2n1CCCCN2	4µM*	3%	2%	-1%	6%	24µM*
COc1ccc(N2C(=O)NC3CC2(C)Oc2ccc(Br)cc23)cc1OC (stereo unspecified)	177%	4%	0%	2%	5%	0%
Cc1ccccc1CCNC(=O)C1CCN(S(=O)(=O)c2ccc3c(ccn3C)c2)CC1	-30%	nt	nt	nt	nt	nt
O=C(Nc1ccccc1Cl)c1cc2c(-c3ccccc3)nn(-c3ccccc3)c2s1	?	nt	nt	nt	nt	19µM*
Cn1c(SCC(=O)N2CCCC2)nc2c(c1=O)SCC2	-1%	nt	nt	nt	nt	nt
CCOc1ccc(CC(=O)Nc2c(C(=O)Nc3ccccc3)oc3ccccc23)cc1OCC	231%	-1%	-18%	?	2%	?
Cc1cccc(-c2noc(-c3cccnc3NCc3ccc(Cl)cc3)n2)c1	-19%	nt	nt	nt	nt	nt
COc1ccc2[nH]c3c(N4CCN(Cc5ccc6c(c5)OCO6)CC4)ncnc3c2c1	?	-16%	1%	-1%	-5%	nt
Cc1noc(C)c1-c1ccc2ncnc(NCc3ccco3)c2c1	nt	nt	nt	nt	-7%	nt
CCN(Cc1ccccc1)C(=O)Cn1c(=O)n(Cc2ccccc2)c(=O)c2c1c1cc(OC)ccc1n2C	0.71µM*	nt	nt	nt	nt	27µM*
Cc1cc2n(n1)C(c1cn(-c3ccccc3)nc1C)Nc1c(C)cccc1-2 (stereo unspecified)	8.9µM*	13%	12%	0%	19%	27µM*
O=c1[nH]c2cc(Cl)ccc2c(O)c1-c1ccc(Oc2ccccc2)cc1	nt	nt	nt	nt	5%	-15%
Cc1cc(N(C)C)c(C)cc1/C=C/c1ccnc2ccccc12	2%	nt	nt	nt	nt	nt
Nc1ncnc2oc(-c3ccco3)c(-c3ccco3)c12	8.9µM*	?	?	?	nt	22µM*
CCCCc1nn2c(=O)cc(COC(=O)c3ccc(NC(=O)c4cccc(OC)c4)cc3)nc2s1	0%	nt	nt	nt	nt	nt
Cc1cc(-c2ccccc2)c2nncn2n1	7.9µM*	?	12%	1%	-1%	22µM*
CCOc1ccc(-n2c(=O)c3c(C)c(C)sc3n(CC(=O)Nc3ccc(CC)cc3)c2=O)cc1	-1%	nt	nt	nt	nt	nt
CCOCCCNC(=O)c1cc2c(=O)[nH]c3ccccc3c2n1C	4%	nt	nt	nt	nt	nt
CCOc1ccc(NC(=O)Cn2cc(C(=O)c3ccc(C)c(C)c3)c(=O)c3cc(F)ccc32)cc1	-4%	nt	nt	nt	nt	nt
SMILES	ClpP mod	MBNL1 CUG block	Rango release inh	Rango complex inh	CBFb-RUNX1 inh	ClpP inh valid
CCN(CC)C(=O)CSc1nnc(-c2cc(-c3ccc(Cl)cc3)nc3ccccc23)o1	-2%	-9%	-4%	1%	11%	nt
O=C(Nc1cccc(Br)c1)c1cc(S(=O)(=O)N2CCCCC2)c[nH]1	51%	nt	nt	nt	nt	-19%
COC(=O)C1=NOC2(C=C(Br)C(OC)=C(Br)C2=O)C1 (stereo unspecified)	nt	nt	nt	nt	5%[13.1 µM]	nt
COc1cc2c(NC3CCN(C(C)C)CC3)nc(N3CCCN(C)CC3)nc2cc1OCCCN1CCCC1	4%	nt	nt	nt	nt	nt
CCOc1ccc(-c2nc(SCC(=O)NC3CCCC3)c(-c3ccccc3)[nH]2)cc1OC	-22%	nt	nt	nt	nt	nt
CNC(=O)c1ccsc1NC(=O)c1sc2ccccc2c1Cl	58%	153%	8%	?	4%[2.36 µM]	?
Cn1cnc(S(=O)(=O)N2CCC(C(=O)NCc3ccccc3Cl)CC2)c1	3%	nt	nt	nt	nt	nt
CCn1c2ccccc2c2cc(C3C(C#N)=C(N)OC4=C3C(=O)CC(C)(C)C4)ccc21 (stereo unspecified)	nt	3%	nt	nt	-3%	nt
CCc1cccc(C)c1NC(=O)C1CCCN1S(=O)(=O)c1cccc2nsnc12 (stereo unspecified)	1%	nt	nt	nt	nt	nt
COc1ccc(S(=O)(=O)N2CCN(S(=O)(=O)c3ccc4c(c3)OCCO4)CC2)cc1C	4µM*	-17%	-17%	3%	-3%	0%
Cc1cccc(NC(=O)CSc2cccc3cccnc23)c1C	nt	17%	-3%	-1%	nt	nt
O=C(NCc1ccccc1)C(CCc1ccccc1)n1c(=O)c(-c2cc3ccccc3[nH]2)nc2ccccc21 (stereo unspecified)	11%	nt	nt	nt	nt	nt
COc1cccc(N2CCN(c3ncnc4c3c(-c3ccccc3)cn4-c3cccc(C(F)(F)F)c3)CC2)c1	4µM*	nt	nt	nt	nt	22µM*
O=C1c2ccccc2NC(c2ccccc2O)N1Cc1ccco1 (stereo unspecified)	5%	nt	nt	nt	nt	nt
COc1ccc(OC)c(NC(=O)CNC(=O)c2cccs2)c1	1%	-10%	6%	-1%	3%	nt
COc1cccc(NC(=O)c2cc(-c3ccccn3)nc3ccccc23)c1	12%	nt	0%	-2%	nt	nt
COc1cccc2c1cc1c(=O)n(CC(=O)N3CCN(c4ccccc4F)CC3)nc(C)n12	7.9µM*	nt	nt	nt	nt	3.1µM*
CCc1ccc(-n2nc3ccc(NC(=O)c4ccc5c(c4)OCO5)cc3n2)cc1	3.2µM*	-14%	0%	-3%	3%	-14%
Fc1ccc(-c2noc3ncnc(NCc4ccc(Cl)cc4)c23)cc1	-3%	nt	nt	nt	nt	nt
O=C(NC1CCCCC1)N(Cc1cc2cc3c(cc2[nH]c1=O)OCCO3)CC1CCCO1 (stereo unspecified)	10µM*	-3%	12%	3%	-4%	?
COCCCNC(=O)CC(NS(=O)(=O)c1ccc(Cl)cc1)c1ccco1 (stereo unspecified)	2%	3%	27%	1%	3%	nt
CC(=O)Nc1ccc2c(c1)nc1n2CCSC1	40%	2%	1%	?	-1%	-1%
COc1ccc(S(=O)(=O)N(C)c2ccc(C(=O)N3CCOCC3)cc2)cc1	2.2µM*	-7%	-5%	-2%	9%	0%
CNc1nnc(-c2cccc(N(C)C)c2)s1	39%	13%	12%	-1%	9%	0%
